Laboratory results: PubChem BioAssay (EPA / NIEHS)
Where “and” joins values, the source holds several entries; their conditions need not be identical. Equal entries are not always repeated. Records with an inconclusive call do not appear. Calls of active or inactive are those of the source. How the source made its calls, unless noted: active means hit-call score of the fitted dose curve at least 0.9, where 1 is the maximum; inconclusive means response in the unintended direction; inactive means score below 0.9.

Columns and labels:
[1] = biological target: mouse Peroxisome Proliferator-activated Receptor gamma (PPARg), Pparg (gene 19016) (UniProt P37238); test: ATG_mPPARg_XSP2: Attagene TRANS-FACTORIAL Multi-Species (XSP2) HepG2 Assay for mouse Peroxisome Proliferator-activated Receptor gamma (PPARg) (AID 2283830);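 further: hits are gains in reporter mRNA above DMSO so AC50 marks activation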
Chain of mouse Peroxisome Proliferator-activated Receptor gamma (PPARg), Pparg (gene 19016) (P37238 whole entry, looked up, the tested form may be a part): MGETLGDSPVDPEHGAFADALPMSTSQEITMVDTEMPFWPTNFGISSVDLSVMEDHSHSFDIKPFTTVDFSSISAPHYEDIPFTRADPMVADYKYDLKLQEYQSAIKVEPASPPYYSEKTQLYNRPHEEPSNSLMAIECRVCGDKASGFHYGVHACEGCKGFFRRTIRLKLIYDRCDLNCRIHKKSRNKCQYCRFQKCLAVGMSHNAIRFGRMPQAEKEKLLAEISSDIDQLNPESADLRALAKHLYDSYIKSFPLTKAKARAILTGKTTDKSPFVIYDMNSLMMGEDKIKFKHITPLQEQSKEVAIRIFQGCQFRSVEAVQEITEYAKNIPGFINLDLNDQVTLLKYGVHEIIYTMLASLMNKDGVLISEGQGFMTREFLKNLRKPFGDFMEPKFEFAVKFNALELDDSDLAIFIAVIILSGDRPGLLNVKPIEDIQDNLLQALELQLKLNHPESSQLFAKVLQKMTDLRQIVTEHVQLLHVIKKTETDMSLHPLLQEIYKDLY
In short: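 HepG2 cells transiently transfected with GAL4-UAS reporter units for chimeric NR-Gal4 proteins including mouse PPARg, exposed 24 h; medium contained 3 nM 6-alpha-fluorotestosterone and 1.5 nM norgestrel. Reporter mRNA quantified by RT-PCR, HpaI digestion and capillary electrophoresis, vs DMSO.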

[2] = biological target: Nuclear receptor subfamily 1 group I member 2 (Mus musculus) (UniProt O54915); test: ATG_mPXR_XSP2: Attagene TRANS-FACTORIAL Multi-Species (XSP1) HepG2 Assay for mouse Pregnane X Receptor (PXR) (AID 2283831)
Chain of Nuclear receptor subfamily 1 group I member 2 (Mus musculus) (O54915 whole entry, looked up): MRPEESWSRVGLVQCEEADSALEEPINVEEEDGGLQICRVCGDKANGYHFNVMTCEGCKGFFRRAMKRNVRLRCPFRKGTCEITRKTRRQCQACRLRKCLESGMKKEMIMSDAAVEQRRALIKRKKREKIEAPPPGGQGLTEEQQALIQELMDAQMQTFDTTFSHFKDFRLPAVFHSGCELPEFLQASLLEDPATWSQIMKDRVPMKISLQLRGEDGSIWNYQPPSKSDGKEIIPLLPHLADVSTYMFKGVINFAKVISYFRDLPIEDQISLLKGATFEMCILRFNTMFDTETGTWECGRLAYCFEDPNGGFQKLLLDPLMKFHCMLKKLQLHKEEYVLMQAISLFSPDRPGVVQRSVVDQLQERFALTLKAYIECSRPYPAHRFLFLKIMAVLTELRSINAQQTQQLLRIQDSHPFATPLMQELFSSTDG
In short: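 Fluorescence signals from capillary electrophoresis of RT-PCR-amplified reporter mRNA give the readout, gain-of-signal versus DMSO. Transfected HepG2 cells, 24 h dosing, medium contained 3 nM 6-alpha-fluorotestosterone and 1.5 nM norgestrel.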

[3] = biological target: zebrafish Thyroid Hormone Receptor alpha (TRa), thraa (gene 30670) (UniProt Q98867); test: ATG_zfTRa_XSP2: Attagene TRANS-FACTORIAL Multi-Species (XSP1) HepG2 Assay for zebrafish Thyroid Hormone Receptor alpha (TRa) (AID 2283832);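 further: actives raise zebrafish TRa-Gal4 reporter transcript above DMSO baseline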
Chain of zebrafish Thyroid Hormone Receptor alpha (TRa), thraa (gene 30670) (Q98867 whole entry, looked up, the tested form may be a part): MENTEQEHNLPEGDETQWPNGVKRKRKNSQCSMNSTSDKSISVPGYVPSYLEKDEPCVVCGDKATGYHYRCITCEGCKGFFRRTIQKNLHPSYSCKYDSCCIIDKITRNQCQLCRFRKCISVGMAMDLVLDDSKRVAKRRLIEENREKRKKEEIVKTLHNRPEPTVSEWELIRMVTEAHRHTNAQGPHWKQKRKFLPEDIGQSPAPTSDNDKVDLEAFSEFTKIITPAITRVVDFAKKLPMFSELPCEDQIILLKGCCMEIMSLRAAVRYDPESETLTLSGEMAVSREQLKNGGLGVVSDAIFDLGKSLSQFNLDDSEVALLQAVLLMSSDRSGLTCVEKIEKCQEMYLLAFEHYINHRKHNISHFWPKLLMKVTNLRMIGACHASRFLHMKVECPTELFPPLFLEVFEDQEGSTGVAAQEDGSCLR
In short: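 Transient transfection of human HepG2 with GAL4-UAS reporter units, then 24 h chemical treatment. RNA isolated, reverse-transcribed, PCR-amplified, FAM-labelled, HpaI-digested and run on capillary electrophoresis. Gain-of-signal relative to DMSO.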

[4] = test system: zebrafish Peroxisome Proliferator-activated Receptor gamma (PPARg), gene 557037; test: ATG_zfPPARg_XSP2: Attagene TRANS-FACTORIAL Multi-Species (XSP2) HepG2 Assay for zebrafish Peroxisome Proliferator-activated Receptor gamma (PPARg) (AID 2283833);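 further: reporter mRNA from a zebrafish PPARg GAL4 chimera measured by RT-PCR and capillary electrophoresis; actives increase reporter signal over DMSO so AC50 reflects activation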
In short: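 HepG2, transient MRTU transfection, 24 h compound; zfPPARg-GAL4 reporter mRNA by RT-PCR + capillary electrophoresis; gain-of-signal vs DMSO.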

[5] = ATG_M_61_XSP2: Attagene TRANS-FACTORIAL Multi-Species (XSP2) HepG2 Assay for M61 Transcription Factor (Internal Marker) (AID 2283835; active means hit-call score of the fitted dose curve at least 0.9, where 1 is the maximum; inactive means score below 0.9;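 further: reporter mRNA of an internal background marker read by RT-PCR and capillary electrophoresis; active means a rise in signal above the DMSO baseline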)
In short: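 First, HepG2 cells are transfected with reporter units under GAL4-UAS control. Next, chemicals are applied for 24 h. Then total RNA is reverse-transcribed, amplified, fluorescently labelled and sized by capillary electrophoresis, with gain of signal scored against DMSO.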

[6] = biological target: zebrafish Thyroid Hormone Receptor beta (TRb), thrb (gene 30607) (UniProt Q9PVE4); test: ATG_zfTRb_XSP2: Attagene TRANS-FACTORIAL Multi-Species (XSP1) HepG2 Assay for zebrafish Thyroid Hormone Receptor beta (TRb) (AID 2283836)
Chain of zebrafish Thyroid Hormone Receptor beta (TRb), thrb (gene 30607) (Q9PVE4 whole entry, looked up, the tested form may be a part): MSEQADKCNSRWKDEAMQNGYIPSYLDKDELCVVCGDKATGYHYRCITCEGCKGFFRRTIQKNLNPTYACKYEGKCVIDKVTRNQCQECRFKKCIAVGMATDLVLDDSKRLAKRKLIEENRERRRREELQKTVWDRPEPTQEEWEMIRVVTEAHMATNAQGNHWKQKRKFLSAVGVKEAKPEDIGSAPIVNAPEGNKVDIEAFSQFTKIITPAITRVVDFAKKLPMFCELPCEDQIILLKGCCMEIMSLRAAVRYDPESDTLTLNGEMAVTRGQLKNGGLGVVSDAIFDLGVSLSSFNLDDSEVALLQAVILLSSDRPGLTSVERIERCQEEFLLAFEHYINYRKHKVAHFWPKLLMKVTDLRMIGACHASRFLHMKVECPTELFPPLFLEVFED
In short: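 Human liver HepG2, transient MRTU transfection (NR-Gal4 chimeras, GAL4-UAS reporters); 24 h compound exposure; total RNA → oligo(dT) RT → PCR → 6-FAM label → HpaI cut → CE fluorescence. DMSO = negative control/baseline.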

[7] = biological target: human Thyroid hormone Receptor alpha (TRa), THRA (gene 7067) (UniProt P10827); test: ATG_hTRa_XSP2: Attagene TRANS-FACTORIAL Multi-Species (XSP2) HepG2 Assay for human Thyroid hormone Receptor alpha (TRa) (AID 2283838)
Chain of human Thyroid hormone Receptor alpha (TRa), THRA (gene 7067) (P10827 whole entry, looked up, the tested form may be a part): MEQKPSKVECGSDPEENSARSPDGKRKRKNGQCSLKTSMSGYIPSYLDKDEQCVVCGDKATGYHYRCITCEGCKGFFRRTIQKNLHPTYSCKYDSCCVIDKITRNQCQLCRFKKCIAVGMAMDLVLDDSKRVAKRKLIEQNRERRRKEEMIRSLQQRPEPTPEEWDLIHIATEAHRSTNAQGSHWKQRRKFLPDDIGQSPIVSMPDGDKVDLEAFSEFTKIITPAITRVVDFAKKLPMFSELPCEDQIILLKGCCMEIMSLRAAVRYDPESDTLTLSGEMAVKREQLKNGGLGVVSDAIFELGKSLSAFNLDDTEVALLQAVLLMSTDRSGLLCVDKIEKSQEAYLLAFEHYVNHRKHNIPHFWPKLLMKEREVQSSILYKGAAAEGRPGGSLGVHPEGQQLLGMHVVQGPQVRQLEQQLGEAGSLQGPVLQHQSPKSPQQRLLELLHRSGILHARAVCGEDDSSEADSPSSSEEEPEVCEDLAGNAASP
In short: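 HepG2 cells were transiently transfected with GAL4-UAS reporter units for chimeric human TRa-Gal4 and dosed for 24 hours, with 3 nM 6-alpha-fluorotestosterone and 1.5 nM norgestrel present. Reporter mRNA was quantified by RT-PCR, FAM labelling and capillary electrophoresis, with gain of signal fitted versus DMSO.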

[8] = biological target: frog Thyroid hormone Receptor alpha (TRa), thra-a (gene 397942) (UniProt P15204); test: ATG_frTRa_XSP2: Attagene TRANS-FACTORIAL Multi-Species (XSP2) HepG2 Assay for frog Thyroid hormone Receptor alpha (TRa) (AID 2283839)
Chain of frog Thyroid hormone Receptor alpha (TRa), thra-a (gene 397942) (P15204 whole entry, looked up, the tested form may be a part): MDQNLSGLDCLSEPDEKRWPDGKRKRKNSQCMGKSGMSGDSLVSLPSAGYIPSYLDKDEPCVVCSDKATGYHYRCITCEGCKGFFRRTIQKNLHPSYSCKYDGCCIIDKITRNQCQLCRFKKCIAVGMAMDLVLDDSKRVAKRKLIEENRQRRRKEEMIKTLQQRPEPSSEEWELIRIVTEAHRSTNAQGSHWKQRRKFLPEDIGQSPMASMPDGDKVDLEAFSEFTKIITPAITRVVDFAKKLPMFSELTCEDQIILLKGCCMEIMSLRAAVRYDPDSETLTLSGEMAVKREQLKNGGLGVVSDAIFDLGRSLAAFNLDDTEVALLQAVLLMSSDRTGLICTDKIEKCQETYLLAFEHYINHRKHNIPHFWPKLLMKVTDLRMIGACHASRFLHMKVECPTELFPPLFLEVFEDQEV
In short: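 Chimeric frog TRα-GAL4 activity in human liver cells measures reporter transcript induction 24 h post-dose. Detection uses RT-PCR, HpaI-digested labelled products and fluorescence capillary electrophoresis; DMSO serves as negative control.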

[9] = biological target: human Thyroid hormone Receptor beta (TRb), THRB (gene 7068) (UniProt P10828); test: ATG_hTRb_XSP2: Attagene TRANS-FACTORIAL Multi-Species (XSP2) HepG2 Assay for human Thyroid hormone Receptor beta (TRb) (AID 2283840);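 further: actives raise reporter mRNA so potency reflects agonist-like gain of signal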
Chain of human Thyroid hormone Receptor beta (TRb), THRB (gene 7068) (P10828 whole entry, looked up): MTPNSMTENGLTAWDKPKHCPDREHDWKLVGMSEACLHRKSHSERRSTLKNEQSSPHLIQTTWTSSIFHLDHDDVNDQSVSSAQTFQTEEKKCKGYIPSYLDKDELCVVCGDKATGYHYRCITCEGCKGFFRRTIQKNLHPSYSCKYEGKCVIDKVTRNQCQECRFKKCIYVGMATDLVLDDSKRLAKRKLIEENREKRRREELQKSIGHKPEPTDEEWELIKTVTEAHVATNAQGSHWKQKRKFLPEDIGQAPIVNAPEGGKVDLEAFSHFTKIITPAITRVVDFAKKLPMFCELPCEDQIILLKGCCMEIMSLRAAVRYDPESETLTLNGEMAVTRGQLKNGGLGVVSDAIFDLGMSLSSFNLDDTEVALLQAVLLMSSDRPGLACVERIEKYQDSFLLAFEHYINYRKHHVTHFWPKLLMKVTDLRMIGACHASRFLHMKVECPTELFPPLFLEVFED
In short: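 Gain-of-signal reporter transcription, referenced to DMSO, was measured in transiently transfected HepG2 after 24 h exposure; labeled RT-PCR products were resolved by capillary electrophoresis. Assay medium included 3 nM 6-alpha-fluorotestosterone and 1.5 nM norgestrel.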

[10] = CPHEA_Stoker_NIS_Cytotoxicity: Cytotoxicity Assessment for CPHEA's Radioactive Iodide Uptake (RAIU) Assay for Sodium/Iodide Symporter (NIS) Inhibition, Stoker and Laws Labs (AID 2283897);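 on AC50: active means loss of ATP signal versus DMSO meaning cytotoxicity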
In short: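 hNIS-HEK293T-EPA human kidney cells were exposed for 2 hours at room temperature to test chemicals (0.001–100uM, 0.5% final DMSO) in HEPES-buffered HBSS, pH 7.4. Viability was read as ATP content by luciferase bioluminescence, loss of signal versus DMSO.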

[11] = test system: turtle Thyroid Hormone Receptor, alpha (TRa), gene 101949057; test: ATG_trTRa_XSP2: Attagene TRANS-FACTORIAL Multi-Species (XSP1) HepG2 Assay for turtle Thyroid Hormone Receptor, alpha (TRa) (AID 2283834);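 further: hits raise reporter mRNA over the DMSO baseline so AC50 marks activators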
In short: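 Multiplexed TRANS reporter assay; HepG2 carrying NR-Gal4 constructs treated 24 h. mRNA of the GAL4-UAS reporter quantified via labelled RT-PCR fragments on a genetic analyzer, vs DMSO negative control.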

[12] = ATG_XTT_Cytotoxicity_XSP2: Cytotoxicity Assessment in the Attagene TRANS-FACTORIAL Multi-Species (XSP2) HepG2 Assay (AID 2283837)
In short: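 HepG2 cells, transiently transfected with multiple reporter constructs, exposed to chemical for 24 h. Cell number assessed with XTT fluorescence read-out; loss of signal fitted relative to DMSO.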

PGR (gene 5241) = PGR (gene 5241) (UniProt P06401); test: TOX21_PR_BLA_Followup_Agonist_ratio: Tox21 HEK293 Progesterone Receptor (PR) Agonism Beta-lactamase Follow-Up Assay, Ratio (AID 2283933)
Chain of PGR (gene 5241) (P06401 whole entry, looked up): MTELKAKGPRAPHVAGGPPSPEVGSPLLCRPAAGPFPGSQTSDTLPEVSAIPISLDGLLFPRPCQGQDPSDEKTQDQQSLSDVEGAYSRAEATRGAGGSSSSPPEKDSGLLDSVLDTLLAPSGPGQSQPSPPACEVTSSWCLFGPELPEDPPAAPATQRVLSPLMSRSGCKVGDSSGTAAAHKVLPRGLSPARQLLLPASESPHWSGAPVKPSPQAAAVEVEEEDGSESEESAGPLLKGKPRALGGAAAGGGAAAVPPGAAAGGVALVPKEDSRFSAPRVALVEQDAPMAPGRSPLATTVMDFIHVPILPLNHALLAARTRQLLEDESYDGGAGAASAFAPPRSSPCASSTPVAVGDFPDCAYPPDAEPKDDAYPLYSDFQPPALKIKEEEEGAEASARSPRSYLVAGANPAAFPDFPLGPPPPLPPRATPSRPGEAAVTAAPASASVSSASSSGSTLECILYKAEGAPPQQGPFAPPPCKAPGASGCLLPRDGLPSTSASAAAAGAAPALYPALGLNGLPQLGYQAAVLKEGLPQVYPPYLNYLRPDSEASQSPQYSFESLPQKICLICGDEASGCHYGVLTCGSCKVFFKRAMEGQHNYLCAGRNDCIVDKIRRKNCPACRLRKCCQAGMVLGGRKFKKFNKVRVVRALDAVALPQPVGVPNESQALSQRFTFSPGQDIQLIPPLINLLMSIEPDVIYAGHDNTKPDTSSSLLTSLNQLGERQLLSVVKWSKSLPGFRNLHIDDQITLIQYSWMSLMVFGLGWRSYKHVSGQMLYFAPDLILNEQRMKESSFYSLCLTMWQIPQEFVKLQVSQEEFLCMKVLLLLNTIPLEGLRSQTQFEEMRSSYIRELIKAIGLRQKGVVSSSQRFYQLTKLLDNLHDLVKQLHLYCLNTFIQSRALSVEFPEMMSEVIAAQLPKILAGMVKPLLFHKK
In short: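 HEK293T PR-UAS-bla, 2% CS-FBS; 6 hr preincubation, cpd/DMSO pinned, 16 hr 37C/5% CO2; LiveBLAzer B/G 2 hr RT; FRET ch2/ch1 ratio, agonist direction vs DMSO. Viability by CellTiter-Glo in same wells.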

Measured: AC50

C=C(C)CN(CC)c1c([N+](=O)[O-])cc(C(F)(F)F)cc1[N+](=O)[O-]
active: [1] 43.7 µM and 52.8 µM | [2] 3.92 µM and 2.8 µM | [10] 9.92 µM
inactive: [3] | [4] | [5] | [6] | [7] | [8] | [9]

COP(=S)(OC)Oc1ccc([N+](=O)[O-])c(C)c1
inactive: [3] | [4] | [11] | [5] | [6] | [7] | [8] | [9] | [10]
active: [1] 31.3 µM | [2] 4.6 µM

CC(C)NC(=O)N1CC(=O)N(c2cc(Cl)cc(Cl)c2)C1=O
inactive: [3] | [4] | [11] | [5] | [6] | [7] | [8]
active: [1] 40.6 µM | [2] 6.7 µM

CC1(C)C(C=C(Cl)Cl)C1C(=O)OC(C#N)c1cccc(Oc2ccccc2)c1 (stereo unspecified)
active: [1] 27.8 µM | [2] 2.65 µM | [4] 12.6 µM
inactive: [3] | [11] | [5] | [6] | [7] | [8] | [9] | [10]

CC(C)=CC1C(C(=O)OCc2coc(Cc3ccccc3)c2)C1(C)C (stereo unspecified)
inactive: [10]

Clc1cccc(C(Cl)(Cl)Cl)n1
inactive: [10]

Nc1c(Cl)c(Cl)nc(C(=O)O)c1Cl
inactive: [10]

Cc1ccc(N=CN(C)C=Nc2ccc(C)cc2C)c(C)c1
inactive: [10]

COP(=S)(OC)SCn1nnc2ccccc2c1=O
inactive: [2] | [4] | [11] | [5] | [6] | [12] | [7] | [8] | [9] | [10]
active: [1] 51.6 µM and 32.6 µM

CC1(C)CCC(=Cc2ccc(Cl)cc2)C1(O)Cn1cncn1 (stereo unspecified)
inactive: [1] | [3] | [4] | [11] | [6] | [7] | [8] | [9] | PGR (gene 5241)
active: [2] 6.24 µM
